PBM binding z-score data for seven sequences are collected here from the supplement of paper PMC6555819.

Holding throughout (assay): PBM binding z-score (relative to random genomic background probes); higher = stronger binding; sequences stand for … in GC…GCGATTGACAGCGTAGAATGAAGG
Test [1] deals with PPARg:RXRa DBDmut IVT, anti-RXR (DBD mutation: RXRa K156A/R161A, NR concentration 270 nM, RXRa partner concentration 90 nM). The method in brief:
(§1)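 Binding buffer was PBS pH 7.4 with 2% milk, 0.02% Triton X-100, 1 mM DTT, 0.2 mg/mL BSA and 0.4 mg/ml salmon testes DNA. In it, ligand-free nuclear receptor dimers were incubated 1 h on custom Agilent 4×180K protein-binding microarrays carrying double-stranded probes. Antibodies against each partner (one per run) detected binding, and z-scores were calculated against random background probes after regression normalization of scanned fluorescence.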

Test [2] relates to PPARg:RXRa IVT, anti-PPARg (NR concentration 270 nM, RXRa partner concentration 90 nM). The method in brief:
as §1

Test [3] has as its system PPARg DBDmut:RXRa IVT, anti-PPARg (DBD mutation: PPARg1 K132A/R137A, NR concentration 270 nM, RXRa partner concentration 90 nM). The method in brief:
as §1

In test [4] the test system is PPARg DBDmut IVT, anti-PPARg (DBD mutation: PPARg1 K132A/R137A, NR concentration 270 nM). The method in brief:
as §1

Test [5] concerns PPARg homodimer (NR concentration 180 nM). The method in brief: as §1
In test [6] the test system is PXR:RXRa (NR concentration 270 nM, RXRa partner concentration 90 nM). Put shortly: as §1
Test [7] deals with PXR homodimer (NR concentration 270 nM). Put shortly: as §1
Test [8] deals with RARa:RXR (NR concentration 270 nM, RXRa partner concentration 90 nM). The method in brief:
as §1

Test [9] has as its system RARa homodimer (NR concentration 270 nM). Put shortly: as §1
Test [10] has as its system RARb:RXRa (NR concentration 270 nM, RXRa partner concentration 90 nM). The method in brief:
as §1

The test system of test [11] is RARb homodimer (NR concentration 270 nM). Put shortly: as §1
Test [12] has as its system RARg:RXRa (NR concentration 270 nM, RXRa partner concentration 90 nM). Put shortly: as §1
Test [13] deals with RARg homodimer (NR concentration 270 nM). The method in brief:
as §1

Test [14] deals with RXRa DBDmut IVT, anti-RXR (DBD mutation: RXRa K156A/R161A, NR concentration 90 nM). Put shortly: as §1
The test system of test [15] is RXRa homodimer (NR concentration 180 nM). Put shortly: as §1
The subject of test [16] is THRa:RXRa (NR concentration 90 nM, RXRa partner concentration 90 nM). Put shortly:
as §1

The test system of test [17] is THRa homodimer (NR concentration 90 nM). The method in brief: as §1
Test [18] has as its system VDR homodimer (NR concentration 270 nM). Put shortly:
as §1

ACAGACAGGTGAGTGAAGGCAACTCAGCTGGACG: the PBM binding z-score in [1] is 0.534; in test [2], 0.283; in test [3] it was 0.108; in test [4], -0.0836; in test [5], -0.372; in test [6], -0.299. In addition, the PBM binding z-score was -0.329 in [7]; -0.0789 in test [8]; -0.354 in test [9]; 0.403 in [10]; -0.0202 in test [11]; 0.0165 in test [12]. For the same sequence, the PBM binding z-score in test [13] is 0.418; in test [14], -0.43; in [15], 0.192; in test [16] it was 0.383; in test [17], -0.689; in test [18] it was -0.742.

In the case of ATCTCTAGGTAACCAAGTTCAGGGAATGCCGAAC, the PBM binding z-score was determined as 3.23 in [1]; 2.89 in test [2]; 0.704 in test [3]; 1.55 in test [4]; 0.857 in test [5]; 2.04 in test [6]. Besides, the PBM binding z-score in test [7] is 1.49; in test [8], 0.735; in test [9], 0.329; in [10], 1.15; in [11], 1.55; in [12], 0.828. The PBM binding z-score was found to be 0.852 in [13]; 0.481 in [14]; 0.745 in [15]; 1.69 in test [16]; 0.87 in [17]; 2.84 in [18].

Take TAGCCTAGGTCATTCAGGGGCCAGTAGAGAAAGC: the PBM binding z-score in test [1] was 1.64; in test [2], 2.66; in test [3] it was -0.415; in [4] it was -0.024; in test [5], 1.83; in test [6], 2.21. For the same sequence, the PBM binding z-score was -0.162 in test [7]; 3.33 in test [8]; 0.0247 in test [9]; 3.88 in test [10]; 3.21 in test [11]; 6.31 in test [12]. In addition, the PBM binding z-score in test [13] stood at 4.35; in [14], 1.84; in [15], 2.97; in [16] it was 3.63; in test [17], 0.688; in test [18], 1.53.

Turning to CATACAGGGTCAGCTAGGCCACAGTAGGGACGGC, the PBM binding z-score in test [1] is 1.06; in test [2], 2.82; in test [3] it was 0.893; in test [4], 0.0227; in test [5], 2.12; in [6], 2.51. For the same sequence, the PBM binding z-score in [7] is 0.181; in test [8] it was 3.4; in test [9] it was 0.445; in [10], 4.17; in test [11] it was 3.58; in test [12] it was 4.56. In addition, the PBM binding z-score in test [13] is 4.98; in test [14], 1.69; in [15] it was 4.55; in [16], 3.28; in test [17], 1.02; in test [18] it was 1.89.

Turning to GCTTGTAGAGCAAGGTTAAGAAAGACTAAGCTAA, the PBM binding z-score was 2.64 in test [1]; 1.72 in [2]; -0.693 in [3]; -0.41 in test [4]; -0.216 in test [5]; 0.206 in [6]. Further, the PBM binding z-score in [7] was -0.546; in test [8] it was 0.613; in test [9], -0.213; in test [10], 0.514; in test [11], -0.118; in [12], 0.204. Besides, the PBM binding z-score in test [13] was 0.162; in [14], -0.22; in test [15], 0.282; in test [16] it was 0.745; in test [17], -1.02; in test [18], -0.25.

For the sequence CCTAGCAGGCCAATGTGGGTCACTCAAGGCTTGA, the PBM binding z-score is 4.05 in test [1]; 4.91 in test [2]; -0.196 in test [3]; -1.11 in test [4]; 0.296 in [5]; 1.24 in [6]. For the same sequence, the PBM binding z-score in test [7] was -0.313; in test [8], 1.55; in test [9] it was -0.725; in [10] it was 1.54; in test [11], 2.16; in test [12], 1.23. The PBM binding z-score was 1.02 in [13]; -0.341 in test [14]; 1.15 in [15]; 2.63 in test [16]; -0.567 in test [17]; -0.0479 in test [18].

On to CCAACTAGGTCAAAGGTCAAAGTCGAGCCAACCA, for which the PBM binding z-score amounted to 8.37 in test [1]; 8.87 in test [2]; 4.39 in test [3]; 5.12 in test [4]; 5.23 in test [5]; 7.1 in [6]. Further, the PBM binding z-score in test [7] was found to be 1.86; in [8] it was 8.64; in test [9], 3.1; in test [10] it was 5.72; in test [11], 5.33; in test [12] it was 9.03. Moreover, the PBM binding z-score in [13] is 7.43; in test [14], 3.14; in test [15], 10.2; in test [16], 4.82; in test [17], 1.79; in test [18] it was 3.47.
